D1 ag: Allosteric Agonists of the Human D1 Dopamine Receptor: qHTS; D(1A) dopamine receptor (Homo sapiens), P21728; HEK293 T-REx D1 cells, calcium flux, agonist mode; activation, % at 2 µM; 1% of 360,000 active; AID 504660, 2011
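Tetracycline-induced HEK293 TREx D1 cells, force-coupled to calcium signalling, were dye-loaded with a no-wash calcium kit. Compound was pin-added after a 10 s baseline. Fluorescence was read kinetically at 1 cycle/s for 180 s, with calcium rises flagged as agonism.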
D1 antagonist: Antagonist of Human D 1 Dopamine Receptor: qHTS | HEK293 TREx D1 cells, calcium flux, dopamine EC80; stronger effect = lower value | 3.2% of 360,000 active | D(1A) dopamine receptor (Homo sapiens), P21728 | activity change, negative = inhibition, % at 10 µM; in the data active = activity change below about -30%
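Antagonism measured as reduced calcium response to an EC80 dopamine addition following 180 s compound pre-read; cells were inducible HEK293 Trex D1 plated overnight at 30 C, read kinetically at 1 cycle/sec.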
D1 potentiator: Potentiators of Human D1 Dopamine Receptor: qHTS | HEK293 TREx D1 cells, calcium flux, dopamine EC20 potentiation | potentiation, % at 10 µM | AID 504651, 2011 | 0.036% of 360,000 active; in the data active = potentiation above about 30%
TRHR ag: qHTS for Small Molecule Agonists and Allosteric Enhancers of Human TRH Receptor: Primary Screen for Agonists; TRHR cells, calcium flux fluo-8, FDSS agonist mode; activation, % at 2 µM; 0.18% of 360,000 active; AID 493084, 2011
Target sequence (P34981 whole entry, looked up): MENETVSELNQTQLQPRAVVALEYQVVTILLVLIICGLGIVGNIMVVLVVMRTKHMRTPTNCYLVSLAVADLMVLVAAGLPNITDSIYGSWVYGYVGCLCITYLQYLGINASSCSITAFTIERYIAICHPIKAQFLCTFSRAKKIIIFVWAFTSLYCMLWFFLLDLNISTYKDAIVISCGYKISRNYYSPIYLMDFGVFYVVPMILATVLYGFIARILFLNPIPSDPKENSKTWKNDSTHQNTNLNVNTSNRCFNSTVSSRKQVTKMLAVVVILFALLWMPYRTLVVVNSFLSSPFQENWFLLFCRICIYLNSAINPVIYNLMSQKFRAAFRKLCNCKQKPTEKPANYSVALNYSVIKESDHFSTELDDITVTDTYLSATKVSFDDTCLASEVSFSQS
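Read-out: compound-evoked intracellular calcium rise in TRHR cells, fluo-8 dye, kinetic FDSS fluorescence at 1 s/cycle following a 10-cycle baseline. Cells cultured overnight before dye loading (30 min–1.5 h, RT).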
TRHR PAM: qHTS for Small Molecule Agonists and Allosteric Enhancers of Human TRH Receptor: Primary Screen for Enhancers; TRHR cells, fluo-8 calcium fluorescence, EC20 TRH enhancement; 0.66% of 360,000 active; enhancement, % at 2 µM; in the data active = enhancement above about 30%
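Enhancer read-out: after compound pinning and an initial kinetic agonist-mode read, an EC20 of TRH (10 nM final) was injected and fluo-8 calcium signal (Ex 480/Em 530) followed at 1 s/cycle for 100 cycles in TRHR-expressing cells.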
Of the large screens only hits and unclear results are named; the others gave an inactive call; ! = a repeat was not active. Rows were chosen to be rich in hits. Some 4.6% of all compounds tested hit in one or more screens of this group. Cut-off read from the data, not from the text of the source, unless noted: active = activation above about 30%; inactive = the rest.

CCc1cccc(NC(=O)CN2C(=O)COc3ccc(S(=O)(=O)Nc4ccccc4)cc32)c1	none
OC(CNCC(c1ccc(Cl)cc1Cl)c1c[nH]c2ccccc12)c1ccccc1 (configuration not stated)	none
CS(=O)(=O)c1ccc2nc(NC(=O)Nc3ccc(Cl)c(Cl)c3)sc2c1	none
O=C(CCC(=O)c1ccc(Cl)s1)Nc1ncccc1O	none (no result: D1 potentiator)
CCOC(=O)/C=C1/N(C)c2ccccc2C1(C)C	none
CCCN1Cc2cccc(C(=O)Nc3cccc(C(=O)OCC)c3)c2C1=O	none
Cc1ccc(S(=O)(=O)N2CCN(C(=O)c3ccnn3C)CC2)cc1C	D1 antagonist -34
COC(=O)c1ccc(CN(c2ccccn2)S(=O)(=O)c2ccccc2)cc1	D1 antagonist -36
CCCOc1cc(N(CC)CC)ccc1/C=C(/C#N)c1nc2ccc(C)cc2[nH]1	TRHR ag 32
CC(=O)Nc1ccc(NC(=O)C(Cc2ccccc2)NS(=O)(=O)c2ccc3c(c2)oc(=O)n3C)cc1 (configuration not stated)	none
COc1cc(/C=C2\SC(=S)N(NS(=O)(=O)c3ccccc3)C2=O)ccc1O	D1 ag 44.0
CCOc1ccc(C(=O)c2oc3ccccc3c2NC(=O)Cc2coc3ccc(CC)cc23)cc1	none
Cc1ccc(C)c(Nc2c([N+](=O)[O-])ccc3nonc23)c1	D1 ag 108
Cc1cc(C)n2ncc(C(=O)O)c2n1	D1 antagonist -46
CC1CCN(S(=O)(=O)c2cn(C)c(=O)n(C)c2=O)CC1	D1 antagonist -61
CCOc1ccccc1CN1CCN(C/C=C/c2ccc(OC)cc2)CC1CCO (configuration not stated)	none
COC(=O)/C=C1\N/C(=N\c2nc(C)cc(C)n2)N(c2ccccc2)C1=O	D1 antagonist -52
CCOC(=O)c1ccccc1NC(=O)COC(=O)CC(C)(C)CC1=NS(=O)(=O)c2ccccc2N1	D1 antagonist -37
O=C(CSCc1ccc(Cl)cc1)Nc1cccc(C(=O)O)c1	TRHR PAM 37.6
CCCN(CCC)CCNS(=O)(=O)c1ccc2c(c1)oc(=O)n2C	none
CC(=O)Nc1ccc(-c2nnc3n(Cc4ccc(C)cc4)c(=O)c4ccccc4n23)cc1	none
COC(=O)C(CC(=O)c1ccc(Cl)cc1)c1ccc(C(C)C)cc1 (configuration not stated)	D1 antagonist -30.0
CCOc1cc2c(cc1OCC)CN(C(=O)c1cccc(S(=O)(=O)N3CCCC3)c1)CC2	D1 antagonist -36
COc1ccc(CNC(=O)C2CCN(C(=O)N3CC(C)Oc4ccc(C)cc43)CC2)cc1 (configuration not stated)	none
O=C(c1ccc(Cn2cc(Br)cn2)cc1)N1N=C(C(F)F)CC1(O)C(F)F (configuration not stated)	D1 ag 48
CCCc1nc(SCC(=O)Nc2ccc(N3CCOCC3)cc2)c2ccccc2n1	D1 antagonist -36
Cc1nc(-c2ccccc2)sc1C(=O)CSc1ccc(Cl)cc1	none
Cc1ccc(CNC(=O)C2CCCN(c3cnccn3)C2)cc1 (configuration not stated)	none
CC(=O)Nc1ccc(NC(=O)C(C)OC(=O)c2c(C)nn(-c3ccccc3)c2Cl)cc1 (configuration not stated)	none (no result: D1 potentiator)
Cc1ccc(-n2nnc(-c3nsc(NC(=O)c4ccc(C)c(C)c4)n3)c2C)cc1	none
CC(=O)Nc1ccc(Nc2c3c4c(cccc4n(C)c2=O)C(=O)c2ccccc2-3)cc1	none
Cc1ccc(NC(=O)C(=O)NCC(c2cccnc2)N2CCN(C)CC2)cc1C (configuration not stated)	none
COc1ccc2[nH]c(=O)c(CN(Cc3cccs3)C(=S)Nc3cccc(C)c3)cc2c1	D1 antagonist -32
CC1CCc2cc(F)ccc2N1C(=O)CCl (configuration not stated)	none
CCC1Cc2c(nc(N)c3c(N)nc(N4CCCCC4)c(C#N)c23)O1 (configuration not stated)	D1 antagonist -31
COC(=O)c1ccccc1NC(=O)c1ncoc1-c1ccco1	none
O=C(CCC1N=C2c3ccccc3N=C(SCC(=O)Nc3ccc(F)cc3)N2C1=O)NCc1cccs1 (configuration not stated)	none
Cn1c(N)c(-c2ccccc2)c2ccc([N+](=O)[O-])cc2c1=O	D1 ag 242
Cc1nn(-c2ccccc2)c2sc(C(=O)N3CCc4ccccc4C3)cc12	TRHR PAM 32.0
O=C(NC1=NCCS1)c1ccccc1Cl	none
COCC(=O)NC1CCN(CC(=O)Nc2ccc(OC)cc2[N+](=O)[O-])CC1	D1 antagonist -38
Cc1cccc(OCCCCCn2ccnc2)c1C	D1 ag 46
COc1cc(C(=O)N(CCc2ccccc2)C2=CC3CCC(C2)N3C)cc(OC)c1OC (configuration not stated)	none
O=C(CNc1ccccc1Cl)Nc1cc(S(=O)(=O)N2CCOCC2)ccc1Cl	D1 antagonist -33.3
COc1ccc(OC)c(NC(=O)CCN2C(=O)c3ccccc3C2=O)c1	none
COc1cc(CNCc2ccccn2)ccc1OCc1c(Cl)cccc1Cl	D1 ag 41
Cc1ccc(N2C(=O)CSC23C(=O)Nc2ccccc23)cc1F (configuration not stated)	none
O=c1c2cnn(-c3ccc(Cl)cc3)c2ncn1Cc1cccc(C(F)(F)F)c1	none
CCc1nn(CC(=O)NCCCN2CCN(C)CC2)c(=O)c2cc3occc3n12	D1 antagonist -37!
N#CN1CCC(NC(=O)c2cccc(C(F)(F)F)c2)CC1	none
CCOc1ccc(S(=O)(=O)Nc2cccc(OC)c2)c2cccnc12	none
CC(C)CC1NC(=O)N(CC(=O)Nc2cccc(Br)c2)C1=O (configuration not stated)	D1 antagonist -39
CC(=O)Nc1ccc2c(c1)OCCOCCOc1cc(NC(C)=O)ccc1OCCOCCOCCO2	D1 antagonist -70
CSCCC(NC(=O)c1ccc(Cl)cc1)C(=O)OCC(=O)Nc1ccc(C#N)cc1 (configuration not stated)	D1 antagonist -40
CC(=O)N1CCc2cc(Br)cc(S(=O)(=O)N3CCC(C(=O)Nc4ccc(C(C)C)cc4)CC3)c21	none
O=C(CN(c1cccc(C(F)(F)F)c1)S(=O)(=O)c1ccc(Cl)c([N+](=O)[O-])c1)NCc1ccccc1	D1 antagonist -31
